Assay outcomes as filed in PubChem BioAssay.
LNCaP diff act: activators of LNCaP prostate cell differentiation. flow cytometry side scatter, 4 d. side scatter shift, % at 10 µM. 0.56% of 24,000 active. AID 795;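 active means side scatter shift above 30%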;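 further: androgen-responsive LNCaP prostate cancer cells in charcoal-stripped serum medium; higher shift means more granular cells and more differentiation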
FPR binder: ligands of human FPR, also counter-screen for FPRL1 ligands. FPR-expressing cells, fluorescent ligand binding, flow cytometry. 0.74% of 24,000 active. P21462. inhibition, % (test concentration not listed). AID 440
Target sequence (P21462 whole entry, looked up): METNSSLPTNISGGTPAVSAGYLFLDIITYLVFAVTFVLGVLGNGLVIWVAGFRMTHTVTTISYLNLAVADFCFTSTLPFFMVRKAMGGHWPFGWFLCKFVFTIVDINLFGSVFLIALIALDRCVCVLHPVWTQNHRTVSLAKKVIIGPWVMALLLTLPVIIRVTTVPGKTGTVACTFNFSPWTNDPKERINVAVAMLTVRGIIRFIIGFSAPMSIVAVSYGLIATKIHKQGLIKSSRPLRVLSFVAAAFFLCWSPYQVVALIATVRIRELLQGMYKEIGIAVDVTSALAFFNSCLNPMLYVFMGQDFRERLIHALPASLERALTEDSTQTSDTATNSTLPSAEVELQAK
S aureus QS inh: blocks AIP-induced quorum sensing reporter in S. aureus. 0.3% of 24,000 active. S. aureus RN6390 RNAIII-GFP reporter, flow cytometry 3 h. inhibition, % at 2 µM;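 active means share of bacteria positive for the green fluorescent reporter and its mean brightness both inhibited by 50% or more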
FPRL1 ligand: ligands of human FPRL1, also counter-screen for FPR ligands | P25090 | FPRL1-expressing cells, fluorescent ligand binding inhibition, flow cytometry | inhibition, % (concentration not given with the values) | 0.3% of 24,000 active | AID 441
Hits are given with their value; - = inactive; . = no result shown. Rows were chosen to be rich in hits. Some 1.9% of all compounds tested hit in one or more screens of this group. Unless noted, no stated cut-off is given here; in the data, active means inhibition above about 30%; inconclusive means no clear call, values can overlap the other calls; inactive means below that.

SMILES	LNCaP diff act	FPR binder	S aureus QS inh	FPRL1 ligand
COc1cccc(C2C(C(=O)c3ccco3)=C(O)C(=O)N2CCCN2CCOCC2)c1OC (stereo not given)	.	-	.	-
O=C1CCCC(O)=C1C(C#Cc1ccccc1)C1=C(O)CCCC1=O	-	47	-	-
COc1cc(C2C(C(=O)c3ccco3)=C(O)C(=O)N2Cc2cccnc2)cc(OC)c1OC (stereo not given)	.	-	.	-
COc1ccc(CCN2C(=O)C(O)=C(C(=O)c3ccco3)C2c2cccs2)cc1OC (stereo not given)	.	82	.	31
Cc1ccccc1C(=O)c1cccn1CC(=O)NCCN1CCN(c2cccc(C)c2C)CC1	.	.	-	.
COc1cc(C2C(C(=O)c3ccco3)=C(O)C(=O)N2CCc2ccccc2)ccc1O (stereo not given)	.	63	.	-
Cc1ccc(/C(O)=C2\C(=O)C(=O)N(c3cc(C)on3)C2c2cccc(Br)c2)cc1 (stereo not given)	.	40	.	-
COc1ccccc1C1C(C(C)=O)=C(O)C(=O)N1CCc1ccccc1 (stereo not given)	-	-	-	-
COCCN1C(=O)C(O)=C(C(=O)c2ccco2)C1c1cccc(Oc2ccccc2)c1 (stereo not given)	.	72	.	-
CCSc1nc(O)c(C2OC(=O)c3c2ccc(OC)c3OC)c(=O)n1-c1ccccc1 (stereo not given)	-	34	-	-
CCOc1cccc(C2C(C(=O)c3ccco3)=C(O)C(=O)N2Cc2ccncc2)c1 (stereo not given)	.	-	.	-
CCOc1cc(C2C(C(=O)c3ccc(C)o3)=C(O)C(=O)N2CCc2ccccc2)ccc1O (stereo not given)	.	90	.	-
COc1ccc2c(c1OC)C(=O)OC2Nn1cncn1 (stereo not given)	-	-	-	-
CCOc1ccccc1C(=O)N1CCN=C1SCc1cccnc1	-	-	-	-
Cc1cccc(NC(=O)C2CCCN2S(=O)(=O)c2cccc3cccnc23)c1 (stereo not given)	-	-	-	-
